For part of these data: Entries with a potency or affinity are not part of this list.
Key:
Parameters in all cases: scale not given: direction of the effect not stated beside the values
[1] = molecular target: Protein translocase subunit SecA (Escherichia coli (strain K12)) (UniProt P10408); test: Assay to Identify E. coli SecA ATPase Inhibitors; type: functional; settings: 30 µM
[2] = molecular target: T1, Ubiquitin-activating enzyme e1, putative (Leishmania donovani (strain BPK282A1)) (UniProt E9BSI1); test: Leishmania donovani Ubiquitin Activating Enzyme (LdE1); type: functional; settings: 30 µM
T1 sequence (whole entry): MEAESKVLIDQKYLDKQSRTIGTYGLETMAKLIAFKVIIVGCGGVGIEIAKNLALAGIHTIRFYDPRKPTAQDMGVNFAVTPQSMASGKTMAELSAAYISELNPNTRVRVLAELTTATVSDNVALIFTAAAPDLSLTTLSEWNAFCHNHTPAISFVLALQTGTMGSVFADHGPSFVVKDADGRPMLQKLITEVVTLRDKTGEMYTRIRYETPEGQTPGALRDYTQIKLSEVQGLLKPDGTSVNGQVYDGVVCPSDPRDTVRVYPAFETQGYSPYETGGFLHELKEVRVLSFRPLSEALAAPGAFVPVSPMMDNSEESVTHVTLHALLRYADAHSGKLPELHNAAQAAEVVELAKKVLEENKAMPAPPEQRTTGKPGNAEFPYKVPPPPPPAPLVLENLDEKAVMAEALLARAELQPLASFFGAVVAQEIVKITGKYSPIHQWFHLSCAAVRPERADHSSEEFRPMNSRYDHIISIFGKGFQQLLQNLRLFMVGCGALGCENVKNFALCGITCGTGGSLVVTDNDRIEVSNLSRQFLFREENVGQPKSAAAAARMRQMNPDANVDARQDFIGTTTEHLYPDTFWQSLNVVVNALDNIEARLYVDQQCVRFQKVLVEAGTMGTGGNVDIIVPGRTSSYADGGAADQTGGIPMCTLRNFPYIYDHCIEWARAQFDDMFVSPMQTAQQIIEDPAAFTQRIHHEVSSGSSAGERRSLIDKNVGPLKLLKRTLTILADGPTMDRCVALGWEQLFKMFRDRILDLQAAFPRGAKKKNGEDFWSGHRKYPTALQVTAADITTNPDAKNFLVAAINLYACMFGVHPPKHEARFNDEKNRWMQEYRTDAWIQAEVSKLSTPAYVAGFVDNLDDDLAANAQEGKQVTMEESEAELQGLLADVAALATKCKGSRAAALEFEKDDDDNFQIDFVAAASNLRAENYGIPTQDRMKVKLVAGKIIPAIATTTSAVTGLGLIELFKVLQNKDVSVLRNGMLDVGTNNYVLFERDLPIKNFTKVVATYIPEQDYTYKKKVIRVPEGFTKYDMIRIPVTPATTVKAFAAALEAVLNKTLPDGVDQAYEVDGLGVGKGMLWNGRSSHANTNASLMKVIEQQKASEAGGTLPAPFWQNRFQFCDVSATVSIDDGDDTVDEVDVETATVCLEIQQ

[3] = molecular target: AMP-activated protein kinase, AMPK (Homo sapiens) (UniProt P54646+O43741+P54619+Q9UGJ0+Q9Y478+Q13131+Q9UGI9); test: AMP-dependent Kinase enzyme assay. An in vitro enzyme assay that detects ADP turnover that is directly proportional to AMPK activity. This uses naive AMPK that is activated during the assay with MK-8722; type: functional; settings: 30 µM
[4] = molecular target: Sialic acid-binding Ig-like lectin 9 (Homo sapiens) (UniProt Q9Y336); test: Hs-Siglec9 ALPHAscreen SOP 20170721; settings: 10 µM
Chain of Sialic acid-binding Ig-like lectin 9 (Homo sapiens) (Q9Y336 whole entry): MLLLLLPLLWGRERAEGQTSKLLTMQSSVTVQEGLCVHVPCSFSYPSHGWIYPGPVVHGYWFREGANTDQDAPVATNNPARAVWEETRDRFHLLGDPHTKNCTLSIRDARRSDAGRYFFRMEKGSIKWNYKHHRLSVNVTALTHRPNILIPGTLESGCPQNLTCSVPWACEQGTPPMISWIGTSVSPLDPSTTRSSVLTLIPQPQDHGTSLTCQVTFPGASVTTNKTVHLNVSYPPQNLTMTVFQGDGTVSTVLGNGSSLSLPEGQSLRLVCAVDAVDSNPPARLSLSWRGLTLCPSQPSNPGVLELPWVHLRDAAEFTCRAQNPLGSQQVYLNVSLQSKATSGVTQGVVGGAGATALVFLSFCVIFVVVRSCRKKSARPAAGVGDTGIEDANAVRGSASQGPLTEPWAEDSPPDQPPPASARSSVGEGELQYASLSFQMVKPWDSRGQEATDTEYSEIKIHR

[5] = tested on: Trypanosoma cruzi; test: Trypanosoma cruzi phosphomannomutase and mannose-1-phosphate guanylyltransferase assay; type: functional; settings: 10 µM
[6] = molecular target: T2, Arginase-2, mitochondrial (Homo sapiens) (UniProt P78540); test: in vitro enzyme assay to detect the production of urea directly proportional to the activity of Arginase II; type: functional; settings: 33.3 µM; further: in the data most compounds retested in dose-response had high values
T2 sequence (whole entry): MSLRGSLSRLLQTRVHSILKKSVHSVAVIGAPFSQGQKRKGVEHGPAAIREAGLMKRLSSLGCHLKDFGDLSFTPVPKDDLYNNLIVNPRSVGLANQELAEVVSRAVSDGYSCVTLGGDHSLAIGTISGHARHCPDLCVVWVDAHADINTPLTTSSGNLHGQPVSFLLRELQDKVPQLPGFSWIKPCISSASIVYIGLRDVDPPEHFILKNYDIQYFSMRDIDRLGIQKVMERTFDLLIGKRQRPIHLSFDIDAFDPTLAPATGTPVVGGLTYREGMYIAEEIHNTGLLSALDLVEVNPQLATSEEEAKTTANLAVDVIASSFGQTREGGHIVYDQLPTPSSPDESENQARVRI

[7] = molecular target: T3, Proteasome subunit beta (Trypanosoma cruzi) (UniProt O96673); test: Trypanosoma cruzi proteasome chymotrypsin-like activity (TcProtChymo) assay.; further: in the data most compounds retested in dose-response had high values; type: functional; settings: 9.37 µM
T3 sequence (whole entry): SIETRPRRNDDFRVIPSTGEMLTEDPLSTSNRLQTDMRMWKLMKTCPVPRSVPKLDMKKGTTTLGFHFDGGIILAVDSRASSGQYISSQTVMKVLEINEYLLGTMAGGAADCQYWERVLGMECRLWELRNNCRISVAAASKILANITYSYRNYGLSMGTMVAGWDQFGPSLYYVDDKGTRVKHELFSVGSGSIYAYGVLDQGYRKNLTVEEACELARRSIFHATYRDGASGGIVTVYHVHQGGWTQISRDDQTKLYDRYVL

[8] = species: Homo sapiens; test: To identify inhibition of the IFN signalling (Jak-Stat) pathway via expression of an eGFP reporter gene under the control of an IFN-stimulated response element (ISRE) containing MxA promoter.; type: functional; settings: 30 µM
[9] = molecular target: T4, Tyrosyl-tRNA synthetase, putative (Trypanosoma cruzi (strain CL Brener)) (UniProt Q4DSP6); test: Trypanosoma cruzi tyrosyl tRNA synthetase (TcYRS) _High Tyrosine SOP; type: functional; settings: 30 µM; further: in the data most compounds retested in dose-response had high values
T4 sequence (whole entry): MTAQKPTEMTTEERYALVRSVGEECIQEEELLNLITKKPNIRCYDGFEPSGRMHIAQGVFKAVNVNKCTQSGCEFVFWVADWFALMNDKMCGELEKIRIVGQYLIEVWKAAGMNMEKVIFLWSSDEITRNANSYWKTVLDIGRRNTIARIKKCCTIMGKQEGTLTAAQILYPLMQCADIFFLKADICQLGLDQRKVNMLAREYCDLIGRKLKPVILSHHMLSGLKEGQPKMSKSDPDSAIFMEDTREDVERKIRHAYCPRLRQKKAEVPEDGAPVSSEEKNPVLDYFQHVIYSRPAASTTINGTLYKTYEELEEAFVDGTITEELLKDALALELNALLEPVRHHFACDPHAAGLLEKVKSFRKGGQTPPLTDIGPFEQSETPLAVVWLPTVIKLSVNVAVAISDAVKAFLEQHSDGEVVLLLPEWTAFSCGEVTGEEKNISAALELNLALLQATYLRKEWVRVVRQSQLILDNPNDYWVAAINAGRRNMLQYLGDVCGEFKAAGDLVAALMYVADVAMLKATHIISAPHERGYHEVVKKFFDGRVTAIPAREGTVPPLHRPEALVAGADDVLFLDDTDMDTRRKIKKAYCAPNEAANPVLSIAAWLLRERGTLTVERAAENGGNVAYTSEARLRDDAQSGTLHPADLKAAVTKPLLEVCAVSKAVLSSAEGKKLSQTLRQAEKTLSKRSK

[10] = molecular target: T4, Tyrosyl-tRNA synthetase, putative (Trypanosoma cruzi (strain CL Brener)); test: Trypanosoma cruzi tyrosyl tRNA synthetase (TcYRS) SOP; type: functional; settings: 30 µM
[11] = molecular target: Chromo domain-containing protein 1 (Saccharomyces cerevisiae (strain ATCC 204508 / S288c) (Baker's yeast)) (UniProt P32657); test: ScCHD-1 Enzyme Inhibition Assay; type: functional; settings: 30 µM; further: in the data most compounds retested in dose-response had high values
Chain of Chromo domain-containing protein 1 (Saccharomyces cerevisiae (strain ATCC 204508 / S288c) (Baker's yeast)) (P32657 whole entry, the tested form may be a part): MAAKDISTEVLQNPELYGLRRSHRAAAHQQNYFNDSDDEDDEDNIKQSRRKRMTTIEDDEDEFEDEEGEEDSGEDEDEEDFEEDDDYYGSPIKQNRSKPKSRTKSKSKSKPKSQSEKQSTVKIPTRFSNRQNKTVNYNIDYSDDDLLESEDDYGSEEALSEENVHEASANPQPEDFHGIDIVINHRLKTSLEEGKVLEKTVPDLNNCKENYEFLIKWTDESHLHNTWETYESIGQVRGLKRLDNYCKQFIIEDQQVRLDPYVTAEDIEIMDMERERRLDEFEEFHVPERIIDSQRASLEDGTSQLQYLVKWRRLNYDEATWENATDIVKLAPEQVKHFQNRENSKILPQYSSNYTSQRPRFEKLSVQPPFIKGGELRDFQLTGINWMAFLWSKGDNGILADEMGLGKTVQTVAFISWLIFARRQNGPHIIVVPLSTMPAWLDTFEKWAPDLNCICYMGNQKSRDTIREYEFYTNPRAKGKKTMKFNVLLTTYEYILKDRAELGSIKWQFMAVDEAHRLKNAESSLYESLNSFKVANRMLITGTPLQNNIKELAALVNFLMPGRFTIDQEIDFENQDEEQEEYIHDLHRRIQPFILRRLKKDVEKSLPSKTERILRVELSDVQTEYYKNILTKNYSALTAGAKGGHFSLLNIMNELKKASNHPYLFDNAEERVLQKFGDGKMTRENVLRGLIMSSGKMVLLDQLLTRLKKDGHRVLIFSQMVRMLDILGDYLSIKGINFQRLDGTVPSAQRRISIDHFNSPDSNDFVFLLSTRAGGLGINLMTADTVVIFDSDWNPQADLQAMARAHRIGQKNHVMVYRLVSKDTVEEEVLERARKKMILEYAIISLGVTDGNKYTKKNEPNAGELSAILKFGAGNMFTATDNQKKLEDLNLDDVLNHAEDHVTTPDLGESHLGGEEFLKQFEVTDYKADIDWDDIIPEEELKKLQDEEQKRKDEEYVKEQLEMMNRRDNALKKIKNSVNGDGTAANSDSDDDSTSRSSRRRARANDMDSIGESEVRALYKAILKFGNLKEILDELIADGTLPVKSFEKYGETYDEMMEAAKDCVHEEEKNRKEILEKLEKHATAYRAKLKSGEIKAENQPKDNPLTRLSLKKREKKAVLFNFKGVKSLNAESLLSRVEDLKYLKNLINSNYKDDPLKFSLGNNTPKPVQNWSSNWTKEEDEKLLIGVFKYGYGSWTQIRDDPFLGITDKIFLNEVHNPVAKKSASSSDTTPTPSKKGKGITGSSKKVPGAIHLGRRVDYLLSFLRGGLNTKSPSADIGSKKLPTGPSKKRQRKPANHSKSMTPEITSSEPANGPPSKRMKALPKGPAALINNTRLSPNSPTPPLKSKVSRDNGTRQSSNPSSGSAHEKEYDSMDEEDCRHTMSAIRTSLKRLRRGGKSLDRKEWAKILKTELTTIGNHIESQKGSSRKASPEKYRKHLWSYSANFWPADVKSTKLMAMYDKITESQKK

Chain of Protein translocase subunit SecA (Escherichia coli (strain K12)) (P10408 whole entry): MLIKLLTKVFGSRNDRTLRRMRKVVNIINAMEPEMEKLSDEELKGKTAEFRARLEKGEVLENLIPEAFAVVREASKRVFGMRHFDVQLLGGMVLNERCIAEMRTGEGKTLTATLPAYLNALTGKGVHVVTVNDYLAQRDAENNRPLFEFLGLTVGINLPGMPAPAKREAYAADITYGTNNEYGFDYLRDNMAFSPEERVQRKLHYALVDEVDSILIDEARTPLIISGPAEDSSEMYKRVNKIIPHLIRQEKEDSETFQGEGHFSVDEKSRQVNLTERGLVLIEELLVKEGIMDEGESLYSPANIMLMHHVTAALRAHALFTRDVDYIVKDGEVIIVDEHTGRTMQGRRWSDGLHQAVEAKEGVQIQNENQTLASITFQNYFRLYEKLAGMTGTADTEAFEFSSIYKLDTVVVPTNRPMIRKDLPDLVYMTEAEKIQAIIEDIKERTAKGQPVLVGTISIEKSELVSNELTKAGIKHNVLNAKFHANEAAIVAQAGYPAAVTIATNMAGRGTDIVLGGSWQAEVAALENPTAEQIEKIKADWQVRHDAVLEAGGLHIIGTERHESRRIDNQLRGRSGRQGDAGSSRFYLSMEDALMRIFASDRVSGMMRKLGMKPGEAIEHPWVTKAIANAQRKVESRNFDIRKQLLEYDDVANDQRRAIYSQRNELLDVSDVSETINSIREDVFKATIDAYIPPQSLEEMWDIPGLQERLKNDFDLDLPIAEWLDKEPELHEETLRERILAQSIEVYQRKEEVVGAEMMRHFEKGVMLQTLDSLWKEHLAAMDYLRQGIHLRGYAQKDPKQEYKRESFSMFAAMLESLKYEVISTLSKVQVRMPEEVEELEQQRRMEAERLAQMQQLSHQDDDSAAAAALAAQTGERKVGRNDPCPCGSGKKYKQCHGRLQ

| Structure (SMILES) | Percent Effect [1] [%] | Percent Effect [2] [%] | Percent Effect [3] [%] | Percent Effect [4] [%] | Percent Effect [5] [%] | Percent Effect [6] [%] | Percent Effect [7] [%] | Percent Effect [8] [%] | Percent Effect [9] [%] | Percent Effect [10] [%] | Percent Effect [11] [%] |
| --- | --- | --- | --- | --- | --- | --- | --- | --- | --- | --- | --- |
| c1cnn(CC2CCCCN2c2ncnc3sccc23)c1 (stereo unspecified) | -7.65 | -5.33 | 0.901 | 5.7 | -2.63 | -1.56 | 6.45 | 29.1 | -0.546 | -1.24 | -3.05 |
| COCc1nc(C(=O)N2CCCC2c2c(C)nn(C)c2C)cs1 (stereo unspecified) | -0.948 | -3.8 | 3.43 | 1.97 | -1.33 | 0.645 | -0.172 | 12 | 3.12 | 5.06 | 2.98 |
| CCS(=O)(=O)c1ccccc1C(=O)NCc1ccnc(N(C)C)c1 | -2.2 | 28.6 | -10.1 | 2.33 | 2.62 | 4.27 | 14 | 4.01 | 9.71 | 24.4 | -10.5 |
| c1cnc(N2CCOC3(CCN(CC4CCCCC4)CC3)C2)nc1 | 0.617 | 13.3 | 14.1 | -0.802 | -5.12 | -2.1 | 14.7 | 10.1 | 5.32 | 11.5 | -3.47 |
| CC(=O)N1CCC2(CC1)COCCN2Cc1ccc(F)cc1 | -4.99 | 8.11 | 4.11 | -8.39 | -4.2 | -0.955 | 18.1 | -2.37 | -1.08 | 7.69 | -1.77 |
| CS(=O)(=O)N1CCOCC2(CCN(C(=O)c3cccnc3)CC2)C1 | 0.0699 | 2.74 | 2.01 | -0.0941 | 2.78 | 4.79 | 9.33 | -18.8 | 0 | 3.7 | -3.11 |
| COc1ccc(NC(=O)C(c2cccc(F)c2)N2CCOCC2)cc1 (stereo unspecified) | -1.48 | 0 | 4.04 | 2.98 | -5.75 | 3.55 | 13.5 | 0.224 | 6.38 | 10.4 | -3.15 |
| CN(C)c1nc2c(c(=O)[nH]1)CCN(C(=O)c1cccc3nccnc13)C2 | 1.03 | 18.2 | -1.68 | 4.82 | 1.87 | -33.1 | 19.1 | 29.3 | 8.6 | 16.1 | -3.03 |
| CC(C)(C)c1cnc(CN2CCCC2Cn2cccn2)o1 (stereo unspecified) | -0.386 | 0 | 6.71 | -3.67 | 5.19 | -0.38 | 5.16 | -9.18 | 2.46 | 3.8 | -4.77 |
| CCCn1nc2c(cc1=O)CN(CCCS(N)(=O)=O)CC2 | -1.13 | 0 | -142 | 6.58 | -3.3 | 6.01 | 12.1 | -3.47 | -1.48 | -8.64 | -2.91 |
| CCN1C[C@H]2CCN(C(C)=O)CC[C@H]2S1(=O)=O | -0.139 | 9.33 | -6.04 | -0.534 | -5.7 | -5.81 | 19.6 | 1.4 | 0 | 5.13 | -7.45 |
| CCc1nnc2n1CCN(C(=O)c1cnc3ccccc3n1)C2 | -4.63 | 4.17 | -7.62 | 28.2 | 3.79 | 17.2 | 12.5 | -6.01 | 5.26 | 12.8 | -3.35 |
| Cc1nc(N2CCN(C(=O)c3ccccc3)CC2)c2c(n1)c(C)nn2C | -0.87 | 12 | 3.25 | 0 | -0.393 | -12.8 | 12.9 | 25.6 | 6.35 | 10.3 | -10.1 |
| CN(C)C(=O)N1C[C@@H]2CCCO[C@@H]2[C@H](N(C)Cc2ccco2)C1 | -3.04 | 13.7 | 2.03 | 7.85 | 6.55 | -5.99 | 8.99 | -3.94 | 4.17 | 13.6 | -11.2 |
| COCCN1CCN(C(=O)c2ccncc2F)Cc2cccnc21 | 2.77 | 6.67 | 4.36 | -2.01 | -10.6 | -1.58 | 20.3 | 0.197 | 3.17 | -5.13 | -10.5 |
| COc1ccc(-c2nc(CN3CC(n4cc(C)cn4)C3)no2)cc1 | -4.92 | 10.4 | -1.25 | 16.8 | 4.03 | 88.3 | 12 | 12.7 | 6.45 | 21 | -9.02 |
| Cc1nc(CCNC(=O)NC2CCN(c3ncccn3)CC2)cs1 | -1.83 | 11 | -4.69 | 4.09 | 1.19 | -1.6 | 16 | 22.2 | 11.5 | 21 | 0.13 |
| O=C(C1CCCCN1Cc1nc(-c2ccco2)no1)N1CCCC1 (stereo unspecified) | -8.23 | -2.7 | 7.91 | 4.5 | -5.11 | -1.66 | 2.33 | 6.46 | 0 | 3.66 | 5.11 |
| Cc1cc(NC(=O)Cn2cc(C#N)c(=O)c3cc(Br)ccc32)no1 | -5.99 | -45.3 | -1.25 | 3.63 | -1.27 | -9.9 | 13.8 | 19.5 | -14.8 | -60.5 | 80.7 |
| COc1cccc(CN2CCCC2c2c(C)nn(C)c2C)c1 (stereo unspecified) | -1.8 | -2.53 | -4.49 | 11.6 | 0.661 | 0.38 | -1.72 | -9.36 | 5.42 | -1.27 | -3.67 |
| Cc1cc(C)n(CC2CN(CCOc3cccc(F)c3)CCO2)n1 (stereo unspecified) | -4.88 | 7.89 | 0.382 | 4.47 | 1.59 | -3.24 | 1.1 | 24.5 | 4.43 | 16.1 | -3.81 |

Source: ChEMBL document CHEMBL3988442, “University of Dundee, Small-Polar-MMV Screening Library” (2021)
